High-throughput results deposited in PubChem BioAssay by Johns Hopkins Ion Channel Center.
ANO1 block: inhibitors of mouse TMEM16A calcium-activated chloride channel | Q8BHY3 | HEK293 TMEM16A/YFP iodide influx fluorescence, ionomycin | normalized B-score (activity score, 25-100; higher = stronger inhibition) at 10 µM | actives 1.2% (n = 310,000) | AID 588511;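 active = ratio plate-corrected score three or more library SD toward inhibition, starting fluorescence score within five deviations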;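 also: score derived from kinetic fluorescence span divided by baseline fluorescence per well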
TMEM16A act: activators or potentiators of mouse TMEM16A chloride channel; HEK293 TMEM16A/YFP-H148Q/I152L, iodide quench fluorescence; active compounds read low; B-score at 10 µM; actives 0.3% (n = 340,000);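 active = fluorescence-ratio B-score plate-corrected deviation score at least 3 library SD below zero, with starting fluorescence score within 5 deviations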;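 also: channel opened by trigger with iodide after compound preincubation; score built on the fluorescence ratio of max minus min over baseline; more negative score means more quench and so TMEM16A activation or potentiation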
CHT inh: inhibitors of human choline transporter CHT. Q9GZV3. CHT-expressing cells, membrane potential dye, choline response; active compounds read low. B-score at 10 µM. actives 0.86% (n = 310,000). AID 488975;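 active = B-score over 3 SD under the library average, and starting fluorescence ratio not unusually high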;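 also: choline stimulus applied at its EC90 after an EC20 pre-addition; B-score computed on integrated fluorescence ratio after choline addition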
CHT PAM: allosterically activates the human high affinity choline transporter; Q9GZV3; actives 0.49% (n = 310,000); AID 488977; B-score at 10 µM; CHT-expressing cells, membrane potential dye, choline EC20; active compounds read high; LV-AA mutant CHT in HEK293 cells;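 active = initial fluorescence not abnormally high and integrated response B-score, plate-corrected, over 3 SD above library mean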
TMEM16A reconf: reconfirmed blocker of mouse TMEM16A calcium-activated chloride channel; shares compounds with ANO1 block; inhibition, % at 10 µM; actives 39% (n = 2,300); AID 652189; HEK293 TMEM16A/YFP-H148Q, iodide quench fluorescence; ionomycin added to raise cell calcium;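 active = mean duplicate percent inhibition, scaled so buffer wells are 0 and the reference blocker 100, over three buffer SD above buffer mean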
TMEM16A Ca cntr: calcium mobilization counter-screen hit for TMEM16A inhibitor series. actives 2% (n = 2,300). calcium response (% of ionomycin), % at 10 µM. TMEM16A/YFP HEK293, Fluo4 calcium mobilization. shares compounds with ANO1 block;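 active = duplicate-averaged calcium signal over 20% of the ionomycin maximum, relative to buffer baseline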;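 also: each well's signal is peak minus trough fluorescence divided by its pre-addition baseline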
Parental YFP cnt: counter-screen for TMEM16A inhibitors: effect in parental YFP-HEK293 cells; shares compounds with ANO1 block; 2,300 tested, under 10 active; iodide YFP quench, ionomycin; YFP ratio F(max-min)/F0 at 10 µM;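 active = yellow fluorescent protein signal ratio exceeding the buffer control mean by over 5 SD of those controls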;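 also: ratio is mean of duplicate wells from kinetic YFP trace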
ClC-1 inh: rat ClC-1 inhibition, TMEM16A specificity screen | ratio percent, % at 10 µM | CHO ClC-1-YFP, iodide influx fluorescence quench; iodide control reads 0, buffer control 100 | 2,300 tested, under 10 active | shares compounds with ANO1 block;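 active = duplicate-mean ratio percent above the mean of iodide-only control wells, which defines zero, plus 5 of their SD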;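 also: higher percent means stronger block of ClC-1 iodide influx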
Target sequence (P35524 whole entry, looked up): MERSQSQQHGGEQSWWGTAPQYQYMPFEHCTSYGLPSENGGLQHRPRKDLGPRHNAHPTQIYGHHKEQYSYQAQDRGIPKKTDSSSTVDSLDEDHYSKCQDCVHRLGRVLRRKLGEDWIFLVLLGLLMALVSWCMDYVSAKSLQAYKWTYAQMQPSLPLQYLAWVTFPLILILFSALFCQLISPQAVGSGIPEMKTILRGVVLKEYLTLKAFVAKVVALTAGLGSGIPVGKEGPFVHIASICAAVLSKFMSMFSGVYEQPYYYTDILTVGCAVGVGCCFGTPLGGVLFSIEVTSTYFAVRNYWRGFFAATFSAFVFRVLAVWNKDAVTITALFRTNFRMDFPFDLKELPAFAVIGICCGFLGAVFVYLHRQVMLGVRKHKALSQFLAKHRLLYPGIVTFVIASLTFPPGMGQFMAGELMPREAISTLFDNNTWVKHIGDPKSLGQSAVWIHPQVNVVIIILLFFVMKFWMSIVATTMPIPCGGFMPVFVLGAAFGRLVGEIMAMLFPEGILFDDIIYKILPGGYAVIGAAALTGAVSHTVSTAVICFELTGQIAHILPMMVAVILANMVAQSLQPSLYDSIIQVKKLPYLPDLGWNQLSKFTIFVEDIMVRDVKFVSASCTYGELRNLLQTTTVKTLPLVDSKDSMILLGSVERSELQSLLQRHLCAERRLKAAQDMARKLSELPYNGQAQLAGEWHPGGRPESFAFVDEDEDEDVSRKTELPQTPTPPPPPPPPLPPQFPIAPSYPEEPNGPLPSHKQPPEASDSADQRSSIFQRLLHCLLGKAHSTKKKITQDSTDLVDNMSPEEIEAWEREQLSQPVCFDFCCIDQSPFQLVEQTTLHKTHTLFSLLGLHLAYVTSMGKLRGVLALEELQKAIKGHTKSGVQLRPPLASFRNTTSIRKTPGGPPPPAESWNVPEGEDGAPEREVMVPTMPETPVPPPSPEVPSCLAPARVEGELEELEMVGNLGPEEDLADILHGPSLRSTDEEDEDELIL
Each line names hits and unclear results; the compound was inactive in the other large screens (follow-up assays come after a bar, where shown). A selection: hits, their analogues and other compounds. The true share with any hit is near 2.3%.

CCOc1cc(C)cc2oc(=O)cc(-c3ccccc3)c12	ANO1 block 25 | TMEM16A reconf inactive | TMEM16A Ca cntr inactive | Parental YFP cnt inactive | ClC-1 inh inactive
COc1cc(C(=O)Oc2cccc(Nc3ncnc4ccccc34)c2)cc(OC)c1OC	ANO1 block 100 | TMEM16A reconf 21.5% | TMEM16A Ca cntr inactive | Parental YFP cnt inactive | ClC-1 inh inactive
CC(CC(=O)Nc1nnc(C(C)(C)C)s1)c1ccccc1 (stereo not given)	none
CC(NC(=O)Cn1cc2c(n1)CCCCC2)c1ccccc1 (stereo not given)	ANO1 block 25 | TMEM16A reconf inactive | TMEM16A Ca cntr inactive | Parental YFP cnt inactive | ClC-1 inh inactive
COc1ccc(NC(=O)COc2cc(C)cc(C)c2)cc1S(=O)(=O)N1CCCCC1	ANO1 block 25 | TMEM16A reconf inactive | TMEM16A Ca cntr inactive | Parental YFP cnt inactive | ClC-1 inh inactive
Cc1csc(Sc2nc3c(c(=O)[nH]c(=O)n3C)n2Cc2ccccc2Cl)n1	none
Cc1cc(S(=O)(=O)N2CCN(Cc3ccc4c(c3)OCO4)CC2)cc(C)c1N1CCCC1=O	ANO1 block 100 | TMEM16A reconf 33.0% | TMEM16A Ca cntr inactive | Parental YFP cnt inactive | ClC-1 inh inactive
O=C(c1ccccc1)c1ccc(N2CCN(C(=O)c3cccc(F)c3F)CC2)c(F)c1	none
Cc1cccnc1NC(=O)c1ccc2c(c1)OCO2	none
Cc1cc(C(F)(F)F)c(C#N)c(N2CCOCC2)n1	ANO1 block 100 | TMEM16A reconf inactive | TMEM16A Ca cntr inactive | Parental YFP cnt inactive | ClC-1 inh inactive
Cc1cc(Cl)cc2c1NC(=O)[C@]21[C@@H]2C(=O)N(Cc3ccccc3)C(=O)[C@@H]2[C@@H]2CCCN21	ANO1 block 25 | TMEM16A reconf inactive | TMEM16A Ca cntr inactive | Parental YFP cnt inactive | ClC-1 inh inactive
CCC(C)NC(=O)C1CCC(CNS(=O)(=O)c2ccccc2)CC1 (stereo not given)	none | TMEM16A reconf inactive | TMEM16A Ca cntr inactive | Parental YFP cnt inactive | ClC-1 inh inactive
CC1=CC(C)(C)N(C(=O)c2ccc(F)cc2)c2cc3c(cc21)OCO3	ANO1 block 100 | TMEM16A reconf 58.0% | TMEM16A Ca cntr inactive | Parental YFP cnt inactive | ClC-1 inh inactive
O=C(NCc1ccncc1)C(=O)Nc1nc(C23CC4CC(CC(C4)C2)C3)cs1	ANO1 block 100 | TMEM16A reconf 18.0% | TMEM16A Ca cntr inactive | Parental YFP cnt inactive | ClC-1 inh inactive
c1ccc(Cn2ccc(-c3cnc(-c4ccccc4)s3)n2)cc1	ANO1 block 100 | TMEM16A reconf 45.0% | TMEM16A Ca cntr inactive | Parental YFP cnt inactive | ClC-1 inh inactive
COCCNC(=O)c1ccc2c(=O)n(Cc3ccco3)c(SCC(=O)NC3CCCCC3)nc2c1	none | TMEM16A reconf inactive | TMEM16A Ca cntr inactive | Parental YFP cnt inactive | ClC-1 inh inactive
CCOC(=O)C1CCCN(C(=O)Cn2ncc3c([nH]c4ccc(C)cc43)c2=O)C1 (stereo not given)	none
CCc1ccc(NC(=O)c2nc(S(=O)(=O)Cc3ccccc3)ncc2Cl)cc1	none
Cc1ccc2nc3sc(C(=O)N4CCCc5ccccc54)c(N)c3cc2c1	none
COc1cc2c(cc1OC)C(NC(=O)c1ccc(C)cc1)CC2=O (stereo not given)	none
Cc1c(NC(=O)CSc2ccc(Cl)cc2)cccc1-c1nc2ncccc2o1	ANO1 block 25 | TMEM16A reconf 20% | TMEM16A Ca cntr inactive | Parental YFP cnt inactive | ClC-1 inh inactive
CCOC(=O)N1CCN(c2ccc(C(=O)c3ccccc3)cc2F)CC1	ANO1 block 100 | TMEM16A reconf 23% | TMEM16A Ca cntr inactive | Parental YFP cnt inactive | ClC-1 inh inactive
CC(C)CCOc1cccc(OCC(=O)Nc2ccncc2)c1	ANO1 block 25 | TMEM16A reconf 17% | TMEM16A Ca cntr inactive | Parental YFP cnt inactive | ClC-1 inh inactive
CCCCOC(=O)c1ccc(NC(=O)C(=O)NCc2cccnc2)cc1	ANO1 block 25 | TMEM16A reconf inactive | TMEM16A Ca cntr inactive | Parental YFP cnt inactive | ClC-1 inh inactive
COC(=O)c1ccc(-c2noc(CN(C)Cc3ccncc3C)n2)cc1	ANO1 block 25 | TMEM16A reconf inactive | TMEM16A Ca cntr inactive | Parental YFP cnt inactive | ClC-1 inh inactive
Cc1cc(C(=O)COC(=O)c2ccc(O)cc2O)c(C)n1C(C)C	none (no result: ANO1 block, CHT inh, CHT PAM)
CCCCn1c(N)c(N(Cc2ccccc2OC)C(=O)c2ccc([N+](=O)[O-])s2)c(=O)[nH]c1=O	none
CC(C)(C)c1ccc(OCC(=O)Nc2ccc(C(=O)Nc3ccccc3C(=O)O)cc2)cc1	ANO1 block 25 | TMEM16A reconf 56% | TMEM16A Ca cntr 42% | Parental YFP cnt inactive | ClC-1 inh inactive
CC(=O)NC1C(OC(=O)/C=C/c2ccccc2)OC(COC(C)=O)C(OC(C)=O)C1OC(C)=O (stereo not given)	none
CCOc1ccccc1NC(=O)CSc1nnc(-c2cccnc2)o1	none
CC(C)OCCCn1c(SC(C)C(=O)NCC2CCCO2)nc2cc(Cl)ccc2c1=O (stereo not given)	none
Cc1ccccc1CNC(=O)c1ccccc1N(C)S(=O)(=O)c1ccccc1	none
COC(=O)c1c(C)oc2ccc(NS(=O)(=O)c3cccs3)cc12	ANO1 block 100 | TMEM16A reconf 31% | TMEM16A Ca cntr inactive | Parental YFP cnt inactive | ClC-1 inh inactive
CCc1ccc(N=Nc2ccc(O)c3[nH]cnc23)cc1	none (no result: ANO1 block, CHT inh, CHT PAM)
COc1ccc(CN(C(=S)Nc2ccccc2)C2CC(=O)N(c3ccc(F)cc3)C2=O)cc1 (stereo not given)	none
COc1ccc(Nc2cc(C(=O)N3CCc4ccccc4C3)c3ccccc3n2)c(OC)c1	none
C/C(=N\OC(=O)NC1CCCCC1)c1sc(-c2ccccc2)nc1C	ANO1 block 25 | TMEM16A reconf 25% | TMEM16A Ca cntr inactive | Parental YFP cnt inactive | ClC-1 inh inactive
Cc1cc(OCC(=O)Nc2ccncc2)c(C)cc1Br	ANO1 block 25 | TMEM16A reconf 34% | TMEM16A Ca cntr inactive | Parental YFP cnt inactive | ClC-1 inh inactive
c1ccc2c(c1)OCC(c1csc3ncnc(N4CCCC4)c13)O2 (stereo not given)	ANO1 block 25 | TMEM16A reconf 19.5% | TMEM16A Ca cntr inactive | Parental YFP cnt inactive | ClC-1 inh inactive
Cc1ccc(Oc2nnc(-c3ccccc3)c3ccccc23)cc1	none
Cn1cc(CN2CCC(n3nccc3NC(=O)C3CCCC3)CC2)cn1	none
CCOC(=O)c1sc2nc(C)nc(NCc3ccc(F)cc3)c2c1C	ANO1 block 100 | TMEM16A reconf inactive | TMEM16A Ca cntr inactive | Parental YFP cnt inactive | ClC-1 inh inactive
